# Sampled rows, rich in hits. Any-hit rate of the full collection: about 5.7%.
# HP1b binding inh: inhibitors of HP1-beta chromodomain binding to methylated histone tails; P83916; AlphaScreen HP1-beta / biotin-H3K9me3 peptide binding; Potency, µM (doses to about 114 µM), inactives show top-dose activity change, negative = inhibition, hits mostly inhibitors; 0.56% of 390,000 active; AID 540317; also: potency is read from the fitted curve at half-maximal effect; nearly all actives have a fitted effect of over 70% in size
#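 HP1-beta protein (50 nM final) preincubated 30 min at room temperature with biotinylated H3(1-18)K9me3 peptide (50 nM) in PBS pH 7.4, 0.01% Tween-20, then compound added for 30 min. AlphaScreen streptavidin donor/nickel chelate acceptor beads (10 ug/mL final), 30 min dark, luminescence read.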
# PI5P4K alpha inh: PI5P4K alpha (human) kinase inhibition; PI5P4Kalpha enzyme, ADP-Glo luminescence, 60 min; stronger effect = lower value; 1.2% of 330,000 active; max response, %; P48426; active = max response of -50% or lower; inconclusive = between -30% and -50%; inactive = -30% or higher; also: value at the top dose of about 77 µM; % is scaled to controls: 0 for no effect and ±100 for the full control effect
#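 qHTS, 1536-well: enzyme/substrate mix, compound by pin tool, 5 microM ATP final; RT 60 min; ADP-Glo reagents 1 (45 min) then 2 (30 min); luminescence.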
# BAZ2B inh: BAZ2B (human) inhibition; Q9UIF8; AlphaScreen BAZ2B-H3K14Ac peptide displacement; Potency, µM (series often up to 114 µM), without a hit: at the top dose activity change, negative = inhibition, most hits filed as inhibitors; 4.4% of 360,000 active; also: potency is read from the fitted curve at half-maximal effect; % is scaled to controls: 0 for no effect and ±100 for the full control effect; nearly all actives have a fitted effect of over 60% in size
#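 In this displacement format the biotinylated H3(5-23) peptide acetylated at Lys14 serves as ligand at 50 nM, with BAZ2B at 50 nM in PBS pH 7.4 containing 0.01% Tween-20. Donor and acceptor beads are 10 ug/mL final.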
# JMJD2A Tudor inh: JMJD2A Tudor domain (human) inhibition | O75164 | AlphaScreen JMJD2A-Tudor / H3K4me3 peptide binding | Potency, µM (doses to about 114 µM), without a hit: at the highest dose activity change, negative = inhibition, most hits filed as inhibitors | 4.4% of 390,000 active | AID 504339; also: potency is read from the fitted curve at half-maximal effect; % is scaled to controls: 0 for no effect and ±100 for the full control effect; nearly all actives have a fitted effect of over 50% in size
# JMJD2E inh: blocks human JMJD2E demethylase activity; 1.6% of 230,000 active; Potency, µM (doses to about 57.1 µM), for inactives: top-dose activity change, negative = inhibition, actives largely listed as inhibitors; JMJD2E catalytic domain, FDH-coupled NADH fluorescence (FDH is formaldehyde dehydrogenase); B2RXH2; active = well fitted inhibition curve with a large enough effect, not every such curve was filed as active; inconclusive = small, poorly fitted or top-dose-only effect, or another doubt; inactive = no such curve, though single readings can be large or run the other way;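 also: potency is read from the fitted curve at half-maximal effect; 0% = wells with enzyme and -100% = buffer wells without enzyme; nearly all actives have a fitted effect of over 50% in size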
# L3MBTL1 inh: inhibitors of human L3MBTL1 | AlphaScreen L3MBTL1–H3K9me1 peptide binding | Potency, µM (doses to about 57.1 µM), inactives show at the top dose activity, negative = inhibition, usual class: inhibitors | 0.66% of 230,000 active | Q9Y468; also: potency is read from the fitted curve at half-maximal effect; % is scaled to controls: 0 for no effect and ±100 for the full control effect; nearly all actives have a fitted effect of over 60% in size
# Target sequence (Q9Y468 whole entry, looked up): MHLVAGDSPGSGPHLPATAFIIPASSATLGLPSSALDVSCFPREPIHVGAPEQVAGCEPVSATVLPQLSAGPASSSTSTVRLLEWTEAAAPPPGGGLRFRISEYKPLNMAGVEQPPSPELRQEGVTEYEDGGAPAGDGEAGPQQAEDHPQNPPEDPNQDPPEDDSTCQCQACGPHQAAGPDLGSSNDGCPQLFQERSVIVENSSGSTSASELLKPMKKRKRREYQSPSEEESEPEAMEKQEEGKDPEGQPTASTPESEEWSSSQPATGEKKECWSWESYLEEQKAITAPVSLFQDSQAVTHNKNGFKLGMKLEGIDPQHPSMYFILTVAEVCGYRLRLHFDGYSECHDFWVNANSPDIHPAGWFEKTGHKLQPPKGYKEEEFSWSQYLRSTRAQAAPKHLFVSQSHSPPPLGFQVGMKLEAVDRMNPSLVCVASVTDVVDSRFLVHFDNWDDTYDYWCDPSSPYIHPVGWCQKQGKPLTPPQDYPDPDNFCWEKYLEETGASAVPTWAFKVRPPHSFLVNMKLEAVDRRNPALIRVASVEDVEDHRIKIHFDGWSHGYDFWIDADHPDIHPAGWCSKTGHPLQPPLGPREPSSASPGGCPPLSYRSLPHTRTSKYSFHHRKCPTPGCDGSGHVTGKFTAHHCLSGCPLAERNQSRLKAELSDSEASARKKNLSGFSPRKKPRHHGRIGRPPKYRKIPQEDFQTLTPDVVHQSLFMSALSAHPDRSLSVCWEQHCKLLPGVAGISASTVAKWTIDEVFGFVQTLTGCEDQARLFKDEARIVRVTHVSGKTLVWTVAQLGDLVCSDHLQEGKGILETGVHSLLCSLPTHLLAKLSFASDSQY
#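 AlphaScreen proximity signal between nickel-chelate acceptor and streptavidin donor beads (final 10 ug/mL) reports binding of 50 nM L3MBTL1 to 75 nM biotin-H3 K9me1 peptide; complex incubated with compounds 30 min at room temperature; cefsulodin titration as control.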
# The depositor's hits bear a star; u = inconclusive; x = not tested or not shown; [ ] = another dose, or the depositor's remark. Unless noted, calls follow the shape of the dose curve; as a rule, active = well fitted inhibition curve with a large enough effect; inconclusive = small, poorly fitted or top-dose-only effect; inactive = no such curve, though single readings can be large or run the other way.
SMILES,HP1b binding inh,PI5P4K alpha inh,BAZ2B inh,JMJD2A Tudor inh,JMJD2E inh,L3MBTL1 inh
Cc1nc(N2N=C(c3ccc(Cl)cc3)CC2c2ccco2)sc1C(=O)N(C)C (configuration not stated),95.2%,-20.6,15.2%,16.0%,u,31.4%
O=C(Nc1nc(-c2ccccn2)cs1)c1cc(S(=O)(=O)N2CCOCC2)ccc1F,40.0%,u,22.4µM*,79.4µM*,x,u
COCCCNC(=S)NNC(=S)Nc1ccccc1,-17.7%,-21.5,-4.3%,1.58µM*,-3.0%,1.4%
CCOc1cccc(/C=N/NC(=O)c2cccnc2)c1O,58.2%,3.9,31.6µM*,89.1µM*,x,-25.0%
COc1ccc(N2CCN(C(CNC(C)=O)c3ccco3)CC2)cc1 (configuration not stated),42.1%,0.8,-35.6%,-8.1%[11.4 µM],-6.8%,-8.9%
CCCCn1c(N)c(N(CC(C)C)C(=O)COC(=O)c2ccccc2NCCO)c(=O)[nH]c1=O,24.2%,4.3,70.8µM*,2.1%,x,3.0%
O=C(O)CN1C(=O)/C(=C\c2cc(Br)ccc2OCc2ccc(Cl)cc2Cl)SC1=S,u,-6.3,25.1µM*,20µM*,x,x
O=C(N/N=C\C=C\c1ccco1)c1cncc(Br)c1,0.3%,-53.0*,12.4%,-18.6%,-24.3%,x
CCOCCn1c(C)c(C(=O)OCC)c2cc(O)c3ccccc3c21,19.5%,-3.3,3.3%,-17.9%,x,-12.6%
CC(C)=N/N=C(\N)SCc1ccccc1,33.0%,0.5,79.4µM*,-19.4%,-3.6%,x
CCCn1c(CN2CCN(c3ccc(OC)cc3)CC2)nc2c1c(=O)[nH]c(=O)n2C,22.5%,x,-14.9%,-20.2%,x,x
O=S(=O)(c1cccc2nsnc12)N1CCN(c2ccc(F)cc2)CC1,-3.8%,-0.7,x,u,-8.1%,x
C=CCNC(=O)c1ccc(-c2nc(-c3ccc(Cl)cc3Cl)cs2)cc1,24.5%,-0.3,16.1%,-10.8%,u,-5.0%
CCN(CC)c1ccc(N=CN2CCOCC2)cc1,u,7.0,u,79.4µM*,x,x
Nc1cc2nsnc2cc1Br,u,-16.4,12.0%[57.1 µM],-34.7%,20.9%,15.8µM*
Cc1ccc2nc(C(=O)O)c(C(=O)O)nc2c1,-13.1%,x,u,39.8µM*,-12.4%,x
C[C@@H](C(=O)NCc1ccco1)N1C(=O)N2CCc3c([nH]c4ccccc34)[C@@]2(C)C1=O,-13.0%,1.0,50.1µM*,-28.6%,x,-2.6%
CCCN(CCC)Cc1c(C(=O)N/N=C/c2c[nH]c3ccccc23)nnn1-c1nonc1N,-0.1%,-63.3*,-23.3%,-25.2%,x,x
Cc1ccc(NC(=O)CSCc2ccco2)cc1,14.4%,-2.5,-20.3%,-22.9%,-3.9%,-5.5%
COC(=O)c1c(-c2ccccc2)csc1NC(=O)C1CC=CCC1C(=O)O (configuration not stated),u,u,u,50.1µM*,-8.7%,-0.6%
C=C(C(=O)O)[C@@H]1CC[C@@]2(C)CCC[C@](C)(O)[C@@H]2C1,x,x,x,x,1.7%,x
COC(=O)C1OC(=O)C2O[C@@]23[C@]2(C)C(OC(C)=O)CC4C(C)(C)C(=O)CC[C@]4(C)C2CC[C@@]13C (some centres not stated),x,x,x,x,4.0%,x
CS(=O)(=O)N1CCCC(C(=O)NCCCN2CCc3ccccc3C2)C1 (configuration not stated),13.7%,x,29.9%,79.4µM*,-1.3%,0.4%
CC[n+]1c(C)sc2sc3ccccc3c21,x,x,25.1µM*,x,14.1µM*,x
Cn1cnnc1SCC(=O)Nc1sc2c(c1C(N)=O)CCC2,u,x,50.1µM*,63.1µM*,u,u
SMILES,HP1b binding inh,PI5P4K alpha inh,BAZ2B inh,JMJD2A Tudor inh,JMJD2E inh,L3MBTL1 inh
CCS(=O)(=O)N1N=C(c2cccc(NS(C)(=O)=O)c2)CC1c1ccc(C)cc1 (configuration not stated),29.0%,-0.4,x,-1.7%,-6.9%,x
Cc1cccc(Nc2nc(N)nc(CN3CCN(c4ccccc4F)CC3)n2)c1,-17.4%,x,x,44.7µM*,x,x
CC(=O)N1CCN(CC(O)COc2ccc(Br)cc2)CC1 (configuration not stated),u,-0.9,56.2µM*,17.8µM*,x,6.0%
CC(=O)N1c2ccccc2[C@@H](C)[C@@H]1C,17.1%,2.3,1.5%,-6.4%,x,15.8%
CCn1c(C)cc(C(=O)COC(=O)c2ccccc2[N+](=O)[O-])c1C,u,-12.5,x,44.7µM*,x,-10.2%
Cc1ccc(S(=O)(=O)Nc2c(C)nn(C)c2C)cc1C,19.4%,-4.4,-1.4%,-4.1%,x,1.6%
CCCc1cc(=O)n2[nH]c(NC(=O)c3ccc(C(C)(C)C)cc3)nc2n1,45.3%,x,2.3%,-3.8%,x,x
CCOc1cc2[nH]c(=O)n(Cc3ccc(C(=O)N4CCN(c5cccc(Cl)c5)CC4)cc3)c(=O)c2cc1OCC,12.0%,x,-10.9%,-20.7%,x,x
COc1ccc(C(=O)Nc2ccccc2C(=O)NC(C)C)cc1OC,3.5%,-18.0,-0.4%,50.1µM*,-5.6%,x
CCN(CC)C(=O)c1[nH]cnc1C(=O)N[C@H](C)c1ccccc1,20.7%,-2.3,-31.6%,89.1µM*,x,7.0%
COc1ccc(Nc2nc(OC)nc(OC)n2)cc1,29.3%,-1.4,0.4%,-10.0%,x,3.0%
Nc1nc(=S)c2[nH]cnc2[nH]1,4.9%,u,-35.6%,5.62µM*,-28.0%,-7.0%
Cc1cc(Nc2cccc(C(F)(F)F)c2)nc2ccc(NC(=O)Cc3ccc(Cl)cc3)cc12,31.1%,x,5.4%,8.6%,x,x
COCc1cc(C)nc(Nc2ccccc2OC)c1C#N,31.4%,3.8,9.1%,11.2%,x,13.5%
CC(C)CCn1c(=O)c2sccc2n2c(CCCC(=O)NCc3ccc(F)cc3)nnc12,49.9%,x,-11.8%,-10.6%,x,x
COc1cc(CNCc2cc(OC)ccc2OC)cc(OC)c1,u,0.8,u,28.2µM*,x,-9.1%
COc1ccc(-c2cc(C(C)=O)c(C)n2CCC(=O)Nc2ccc(C)cc2Cl)cc1,40.3%,x,18.2%,-16.7%,x,x
CCC(C)NC(=S)N1CCN(C(c2ccccc2)c2ccccc2)CC1 (configuration not stated),29.1%,6.3,-6.7%,-1.3%,-1.2%,-8.2%
O=C(Nc1ccc(N2CCCC2)cc1)c1cc2ccccc2o1,-12.4%,-21.5,25.1µM*,u,x,x
CCOc1c(Br)cc(Br)cc1/C=C1\SC(N)=NC1=O,9.7%,-7.3,u,25.1µM*,x,-5.8%
C=CCN=c1scc(-c2ccc3c(c2)NC(=O)CO3)n1/N=C(\C)c1ccccn1,5.7%,-6.4,u,-27.9%,-10.9%,-27.2%
Cn1ncc(Cl)c1C(=O)N/N=C/c1cccc(OC2CSC2)c1,37.4%,3.6,79.4µM*,-18.8%,-8.0%,-1.4%

# High-throughput results deposited in PubChem BioAssay by National Center for Advancing Translational Sciences (NCATS).
